We go through 52 compounds from ChEMBL document CHEMBL3988442, “University of Dundee, Small-Polar-MMV Screening Library” (2021).

Structures are written as SMILES. The campaign covered roughly 48,000 compounds. About 13,000 (27%) showed an effect of 50% or more. Some of the results follow.

In the assay the test system is Wolbachia pipientis. The experiment in a line: Anti-Wolbachia Cell-Based Screen. More on the design: scale not given: in the data most compounds retested in dose-response had high values. The following applies: 5 µM. In kind it is functional.
Turning to `CNC(=O)c1ccc(C(=O)N2CCC(Nc3cccnn3)CC2)cn1`, the “Percent Effect” value is 119%.

Turning to `Cc1nc(NCCN2CCCC2=O)cc(C2CN(C)CCO2)n1` (configuration not stated), the “Percent Effect” value came out at 121.4%.

As for `O=C(CCc1cccnc1)N1CCCCC1c1ccn2ccnc2n1` (configuration not stated), the “Percent Effect” value is reported as 103.4%.

Take `Cc1nn(C)c2nc(N(Cc3ccccc3)CC3CCCO3)sc12` (configuration not stated): the “Percent Effect” value is given as 6.104%.

In the case of `CC(C)(Oc1ccc(C(N)=O)cc1)C(=O)N(CCC#N)C1CC1`, the “Percent Effect” value was 118.6%.

Turning to `c1cnn(Cc2ccc(CN3CCC4(CCCNC4)C3)cc2)c1` (configuration not stated), the “Percent Effect” value was 7.706%.

`CCn1ccnc1C1CCN(C(=O)C(O)c2ccc(Cl)cc2)CC1` (configuration not stated): the “Percent Effect” value is given as -5.147%.

For `O=C1CC(Nc2ccc3nccnc3n2)CN1c1ccccc1` (configuration not stated), the “Percent Effect” value is recorded as -12.7%.

`O=C(COc1cccnc1)NCc1nncn1C1CCCCC1`: the “Percent Effect” value was -1.054%.

`CCOc1ccc(-c2nc(CN(C)Cc3c(C)noc3C)cs2)cc1`: the “Percent Effect” value is -23.12%.

For `O=C(NCCCn1cccn1)C1(c2ccc(Br)cc2)CC1`, the “Percent Effect” value was found to be -2.807%.

In the case of `CS(=O)(=O)c1ccc(NCc2ccccc2)cn1`, the “Percent Effect” value was -7.161%.

With `Cc1noc(C)c1CN(Cc1ccccc1)C(C)CN1CCOCC1` (configuration not stated), the “Percent Effect” value is -1.266%.

Turning to `Cc1c[nH]nc1C1CCCN(c2cnccn2)C1` (configuration not stated), the “Percent Effect” value was found to be 152.5%.

As to `Cc1c[nH]c(CN2CCCn3nc(CNS(C)(=O)=O)cc3C2)n1`, the “Percent Effect” value is reported as -1.605%.

Regarding `O=C(NCCNc1cnccn1)N1CCCCCC1`, the “Percent Effect” value is given as 67.88%.

For `COc1ccc(C(=O)Nc2c(C)nn(C(C)C)c2C)cc1`, the “Percent Effect” value is given as 14.16%.

In the case of `Cc1noc(CN(C)Cc2ccc3c(c2)OCO3)n1`, the “Percent Effect” value was 95.73%.

As to `Cc1ccc(CN2CCCC2(C(N)=O)c2cnccn2)c(C)c1` (configuration not stated), the “Percent Effect” value is given as 148.6%.

As to `Cn1c(=O)oc2cc(Nc3ncc(C#N)cc3Cl)ccc21`, the “Percent Effect” value is recorded as -1.67%.

Regarding `Cc1nnc(N2C[C@H](C(=O)NCC3CC3)[C@@H]3CCO[C@@H]3C2)s1.O=C(O)C(F)(F)F`, the “Percent Effect” value is given as 0.08379%.

For the compound `CC(=O)c1ccc(C(=O)N2C[C@@H]3CC[C@H](C2)N(CC2CCC2)C3)s1`, the “Percent Effect” value was -8.325%.

On to `COC(=O)CCNC(=O)C1CC(=O)N(C2CCCC2)C1` (configuration not stated), for which the “Percent Effect” value is listed as -11.01%.

Consider `Cc1cc(-c2ccccc2)nc(C2CCCN2S(C)(=O)=O)n1` (configuration not stated), for which the “Percent Effect” value came to 91.07%.

Regarding `CN(Cc1cnn(C)c1)C(=O)NCc1nnc2n1CCC2`, the “Percent Effect” value is given as -11.71%.

As to `CC(C)OCCOCc1cccc(NC(=O)NCCn2ccnc2)c1`, the “Percent Effect” value was found to be 1.646%.

Turning to `Cc1cnc(N2CC[C@@]3(O)CCCC[C@H]3C2)nc1-c1ccnn1C`, the “Percent Effect” value was -8.985%.

As to `CCCN(C(=O)COC)c1nc2c(s1)CCc1c-2cnn1C`, the “Percent Effect” value is 1.347%.

On to `CCc1nc(CC(=O)N2CCC(C(=O)N3CCCC3)CC2)cs1`, for which the “Percent Effect” value turned out to be -3.887%.

`CCc1ccc(CN(C)C(=O)c2ccc(CSc3nnc[nH]3)o2)nc1`: the “Percent Effect” value is -27.23%.

For the compound `CNS(=O)(=O)c1ccc(C(=O)N2CCCC2c2ccccc2)o1` (configuration not stated), the “Percent Effect” value was -8.711%.

In the case of `O=C(O)C(F)(F)F.c1csc(CN2CCCn3nnc(COCC4CC4)c3C2)n1`, the “Percent Effect” value is given as 3.459%.

Take `O=C(c1cccs1)N1CCCn2c(nc(CN3CCCC3)cc2=O)C1`: the “Percent Effect” value amounted to -6.505%.

As for `Cc1nnc(SC2CCN(c3sccc3C#N)C2=O)[nH]1` (configuration not stated), the “Percent Effect” value was 106.7%.

For `COc1cccc([C@@H]2N[C@H](c3nccs3)Cc3ccsc32)c1OC`, the “Percent Effect” value is 146.2%.

Consider `CN(CCCC#N)C1CCCN(Cc2noc(C3CC3)n2)C1` (configuration not stated), for which the “Percent Effect” value turned out to be -8.895%.

Consider `CC(=O)N1CCCn2c(nc(CNS(=O)(=O)C3CC3)cc2=O)C1`, for which the “Percent Effect” value came out at -2.795%.

Turning to `CC(C)=CCN1C[C@H]2CC[C@@H]1CN(C(=O)CCc1n[nH]c(C)n1)C2`, the “Percent Effect” value is -19.43%.

`CCc1nnsc1C(=O)NCCC1CN(C(C)C)CCO1` (configuration not stated): the “Percent Effect” value is recorded as 2.098%.

With `Oc1cc(CCC2CCCCN2)cc(-c2ccncc2)c1` (configuration not stated), the “Percent Effect” value is recorded as 23.52%.

Take `COc1ccc(-c2cnc3n2CCNC32CCN(S(C)(=O)=O)CC2)cc1`: the “Percent Effect” value is -5.963%.

With `O=c1cc(N2CCNCC2)cnn1CCc1ccc(F)cc1`, the “Percent Effect” value was -7.094%.

In the case of `CC(C)N1CCC2(CC1)CC(=O)N(Cc1cc(F)cc(F)c1)C2`, the “Percent Effect” value amounted to 84.47%.

On to `COc1cccc(CCCn2cnnc2[S+](C)[O-])c1` (configuration not stated), for which the “Percent Effect” value was 5.279%.

Turning to `CC(C)NC(=O)Nc1ccc(-c2nc3c([nH]2)CCNC3)cc1`, the “Percent Effect” value is 8.53%.

On to `NC(=O)CC1CCN(c2ncnc3cccc(F)c23)CC1`, for which the “Percent Effect” value is listed as 0.8232%.

For `Cc1nnc(N2CCOC(C)(C(=O)N(C)C)C2)c2ccccc12` (configuration not stated), the “Percent Effect” value was 78.63%.

Regarding `O=C(C1CC1)N1CCN(Cc2ccncc2)c2ncccc2C1.O=C(O)C(F)(F)F.O=C(O)C(F)(F)F`, the “Percent Effect” value is 97.41%.

In the case of `COc1cc(NCc2ncc[nH]2)ccc1Br`, the “Percent Effect” value is on record as 2.622%.

Turning to `COCCN1CCC(C(=O)N(C)CCOc2ccc(C)cc2Cl)C1` (configuration not stated), the “Percent Effect” value is -22.94%.

Consider `CC1N(CC2CC2)C(=O)COC12CCN(C(=O)c1ccno1)CC2` (configuration not stated), for which the “Percent Effect” value is -9.759%.

Take `COc1ccc2[nH]c3c(c2c1)CN(c1cc(NCCO)nc(N)n1)CC3`: the “Percent Effect” value is 97.63%.
